Active and inactive are the calls of the source. Rule for the calls: active = hit-call score of the fitted dose curve at least 0.9, where 1 is the maximum; inactive = score below 0.9.
Experiments:
Conditions in all cases: mRNA level, 48 h; actives raise or lower the signal
[1] = read-out: NAD(P)H dehydrogenase [quinone] 1 (NQO1), NQO1 (gene 1728); assay: LTEA_HepaRG_NQO1: Life Technologies and Expression Analysis (LTEA) Assay for NAD(P)H dehydrogenase [quinone] 1 (NQO1) using HepaRG (AID 2283526)
Procedure, shortened: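 NQO1 transcript induction or loss measured by TaqMan qRT-PCR, referenced to three housekeeping genes and fitted bidirectionally against 0.5% DMSO. HepaRG cultures exposed 48 h, duplicate, eight-point half-log series, top 100 uM.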

[2] = read-out: Nuclear factor erythroid 2-related factor 2 (Homo sapiens) (UniProt Q16236); assay: LTEA_HepaRG_NFE2L2: Life Technologies and Expression Analysis (LTEA) Assay for Nuclear factor erythroid 2-related factor 2 (NFE2L2) Transcription Factor using HepaRG (AID 2283527)
Procedure, shortened: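 Human liver HepaRG line treated in duplicate for 48 h with an eight-point series topping at 100 uM. Gene expression of NFE2L2 by qRT-PCR, bidirectionally fitted against the vehicle control.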

[3] = read-out: succinate dehydrogenase complex iron sulfur subunit B (SDHB), SDHB (gene 6390); assay: LTEA_HepaRG_SDHB: Life Technologies and Expression Analysis (LTEA) Assay for succinate dehydrogenase complex iron sulfur subunit B (SDHB) using HepaRG (AID 2283528)
Procedure, shortened: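 SDHB transcript level read by TaqMan qRT-PCR, housekeeping-normalised (ACTB, GAPDH, POLR2A), after 48 h chemical treatment of plated HepaRG cells; eight concentrations top 100 uM, half-log steps, 0.5% DMSO, duplicates; fitted both directions against DMSO.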

[4] = read-out: Signal transducer and activator of transcription 3 (Homo sapiens) (UniProt P40763); assay: LTEA_HepaRG_STAT3: Life Technologies and Expression Analysis (LTEA) Assay for Signal transducer and activator of transcription (STAT3) using HepaRG (AID 2283529)
Procedure, shortened: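 In this transcriptional endpoint, HepaRG cultures receive test chemicals at up to 100 uM for 48 h, tested in duplicate. STAT3 mRNA is normalized to ACTB, GAPDH and POLR2A.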

[5] = read-out: solute carrier (SLCO1B1), SLCO1B1 (gene 10599); assay: LTEA_HepaRG_SLCO1B1: Life Technologies and Expression Analysis (LTEA) Assay for solute carrier (SLCO1B1) using HepaRG (AID 2283530)
Procedure, shortened: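 SLCO1B1 transcript read by qRT-PCR (Fluidigm arrays), normalized to three housekeeping genes, after 48 h chemical exposure of HepaRG cells; bidirectional concentration-response fitting versus 0.5% DMSO baseline. Eight-point half-log series, maximum 100 uM.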

[6] = read-out: sulfotransferase 2A1 (SULT2A1), SULT2A1 (gene 6822); assay: LTEA_HepaRG_SULT2A1: Life Technologies and Expression Analysis (LTEA) Assay for sulfotransferase 2A1 (SULT2A1) using HepaRG (AID 2283531)
Procedure, shortened: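 HepaRG, 48 h chemical exposure, 8-pt half-log curve from 100 uM in 0.5% DMSO, duplicates. Readout: TaqMan qRT-PCR of SULT2A1 mRNA, housekeeping-normalized. Bidirectional fit vs DMSO baseline.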

[7] = read-out: Transforming Growth Factor (TGFA), TGFA (gene 7039); assay: LTEA_HepaRG_TGFA: Life Technologies and Expression Analysis (LTEA) Assay for Transforming Growth Factor (TGFA) using HepaRG (AID 2283532)
Procedure, shortened: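 Gene expression of TGFA was quantified by qRT-PCR after human HepaRG cells were treated for 48 h with test chemicals (eight concentrations, highest 100 uM, 0.5% DMSO). Activity in either direction was fitted relative to DMSO.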

[8] = read-out: Transforming Growth Factor (TGFB1), TGFB1 (gene 7040); assay: LTEA_HepaRG_TGFB1: Life Technologies and Expression Analysis (LTEA) Assay for Transforming Growth Factor (TGFB1) Transporter using HepaRG (AID 2283533)
Procedure, shortened: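 qRT-PCR readout of TGFB1 transcript in HepaRG lysates, normalized to three housekeeping genes; gain or loss of signal fitted relative to 0.5% DMSO vehicle. Exposure: 48 h, 8-point curve from 100 uM, duplicate wells.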

TIMP1, TIMP1 (gene 7076) = assay: LTEA_HepaRG_TIMP1: Life Technologies and Expression Analysis (LTEA) Assay for TIMP1 using HepaRG (AID 2283534);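 note: TaqMan qRT-PCR signal normalized to ACTB GAPDH and POLR2A housekeeping genes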
Procedure, shortened: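 HepaRG, 48 h exposure, 8-pt half-log series from 100 uM in 0.5% DMSO, duplicates; TIMP1 transcript by Fluidigm qRT-PCR, housekeeping-normalized; bidirectional curve fit vs DMSO baseline.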

[9] = read-out: Tumor necrosis factor receptor 1 (TNFRSF1A), TNFRSF1A (gene 7132); assay: LTEA_HepaRG_TNFRSF1A: Life Technologies and Expression Analysis (LTEA) Assay for Tumor necrosis factor receptor 1 (TNFRSF1A) using HepaRG (AID 2283535)
Procedure, shortened: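 HepaRG, 48 h plating then 48 h chemical exposure, serum-free induction media; 8-pt CRC from 100 uM, half-log, 0.5% DMSO vehicle, duplicates. Readout: TaqMan qRT-PCR (Fluidigm), housekeeping-gene normalized; bidirectional fit vs DMSO.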

Signal transducer and activator of transcription 3 (Homo sapiens), sequence (P40763 whole entry, looked up): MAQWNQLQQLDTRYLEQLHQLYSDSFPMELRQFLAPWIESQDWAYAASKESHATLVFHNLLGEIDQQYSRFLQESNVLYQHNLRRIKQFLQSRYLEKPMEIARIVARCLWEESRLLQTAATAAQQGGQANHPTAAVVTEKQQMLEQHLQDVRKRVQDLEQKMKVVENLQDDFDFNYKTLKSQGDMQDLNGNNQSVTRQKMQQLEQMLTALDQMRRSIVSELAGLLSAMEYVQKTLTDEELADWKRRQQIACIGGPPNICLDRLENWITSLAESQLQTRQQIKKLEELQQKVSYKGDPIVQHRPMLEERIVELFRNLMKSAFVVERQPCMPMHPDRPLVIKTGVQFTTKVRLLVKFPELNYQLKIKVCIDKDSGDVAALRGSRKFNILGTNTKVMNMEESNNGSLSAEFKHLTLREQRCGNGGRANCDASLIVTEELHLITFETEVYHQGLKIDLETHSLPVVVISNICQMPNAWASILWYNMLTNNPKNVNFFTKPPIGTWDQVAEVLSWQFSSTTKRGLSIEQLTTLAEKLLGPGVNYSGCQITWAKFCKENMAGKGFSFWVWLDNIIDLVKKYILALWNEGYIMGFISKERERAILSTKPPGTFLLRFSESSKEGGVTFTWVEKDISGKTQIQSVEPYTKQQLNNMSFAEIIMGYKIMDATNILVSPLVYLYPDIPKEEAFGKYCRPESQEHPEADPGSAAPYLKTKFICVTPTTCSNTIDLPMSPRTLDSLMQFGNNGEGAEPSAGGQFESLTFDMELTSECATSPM
Nuclear factor erythroid 2-related factor 2 (Homo sapiens), sequence (Q16236 whole entry, looked up): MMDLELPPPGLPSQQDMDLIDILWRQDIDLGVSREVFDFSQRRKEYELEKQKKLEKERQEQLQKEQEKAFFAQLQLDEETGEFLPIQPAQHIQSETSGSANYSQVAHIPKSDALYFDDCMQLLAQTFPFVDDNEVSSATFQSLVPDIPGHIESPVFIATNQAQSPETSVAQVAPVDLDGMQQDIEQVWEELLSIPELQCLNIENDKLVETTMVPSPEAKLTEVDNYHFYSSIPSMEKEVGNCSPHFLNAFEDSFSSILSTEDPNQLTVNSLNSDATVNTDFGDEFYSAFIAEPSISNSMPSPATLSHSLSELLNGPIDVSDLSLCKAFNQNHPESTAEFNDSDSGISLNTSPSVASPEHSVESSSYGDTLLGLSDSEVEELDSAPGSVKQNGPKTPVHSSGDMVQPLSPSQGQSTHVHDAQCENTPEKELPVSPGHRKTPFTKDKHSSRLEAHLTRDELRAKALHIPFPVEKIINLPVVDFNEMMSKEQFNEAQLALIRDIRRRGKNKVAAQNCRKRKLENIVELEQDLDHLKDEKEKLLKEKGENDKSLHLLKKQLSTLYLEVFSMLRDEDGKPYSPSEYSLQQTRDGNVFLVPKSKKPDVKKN

SMILES | outcome [1] | outcome [2] | outcome [3] | outcome [4] | outcome [5] | outcome [6] | outcome [7] | outcome [8] | outcome (TIMP1, TIMP1 (gene 7076)) | AC50 [2] | AC50 [7] | AC50 [5] | outcome [9] | AC50 [6] | AC50 [1] | AC50 [9] | AC50 [8] | AC50 [4]
c1ccc2c(c1)-c1cccc3cccc-2c13 | inactive | inactive | inactive | inactive | inactive | inactive | inactive | inactive | inactive | – | – | – | – | – | – | – | – | –
c1ccc2c(c1)oc1ccccc12 | inactive | inactive | inactive | inactive | inactive | inactive | inactive | inactive | inactive | – | – | – | – | – | – | – | – | –
CN(C)c1ccc(C(=O)c2ccc(N(C)C)cc2)cc1 | inactive | inactive | inactive | inactive | inactive | inactive | inactive | inactive | inactive | – | – | – | – | – | – | – | – | –
CC(C)(O)c1cnn2c(-c3ccc(F)c(-c4c(F)cccc4C#N)c3)cnc2n1 | inactive | – | inactive | inactive | inactive | inactive | – | inactive | inactive | 6.33 µM (active) | 12.6 µM (active) | – | – | – | – | – | – | –
CCNS(=O)(=O)C(F)(F)C(F)(F)C(F)(F)C(F)(F)C(F)(F)C(F)(F)C(F)(F)C(F)(F)F | inactive | inactive | inactive | inactive | – | inactive | inactive | inactive | inactive | – | – | 48.2 µM (active) | – | – | – | – | – | –
OCCOCCO | inactive | inactive | inactive | inactive | inactive | inactive | inactive | inactive | inactive | – | – | – | inactive | – | – | – | – | –
Clc1ccc(C(c2ccc(Cl)cc2)C(Cl)Cl)cc1 | inactive | inactive | inactive | inactive | inactive | inactive | inactive | inactive | inactive | – | – | – | inactive | – | – | – | – | –
CC(O)CCO (centres undefined) | inactive | inactive | inactive | inactive | inactive | inactive | inactive | inactive | inactive | – | – | – | – | – | – | – | – | –
Clc1ccc(Cl)c(Cl)c1 | inactive | inactive | inactive | inactive | inactive | – | inactive | inactive | inactive | – | – | – | – | 83.5 µM (active) | – | – | – | –
ClC1=C(Cl)C2(Cl)C3C(Cl)C=CC3C1(Cl)C2(Cl)Cl (centres undefined) | inactive | – | inactive | inactive | inactive | inactive | inactive | inactive | inactive | 8.87 µM (active) | – | – | inactive | – | – | – | – | –
c1ccc(NNc2ccccc2)cc1 | inactive | inactive | inactive | inactive | inactive | inactive | inactive | inactive | inactive | – | – | – | – | – | – | – | – | –
O=C1CCCO1 | – | inactive | inactive | inactive | inactive | inactive | inactive | inactive | inactive | – | – | – | – | – | 50 µM (active) | 77 µM (active) | – | –
Cc1cc(N=Nc2ccccc2C)ccc1N | inactive | – | inactive | inactive | – | – | – | – | inactive | 9.92 µM (active) | 12.6 µM (active) | 3.57 µM (active) | – | 12.8 µM (active) | – | – | 2.72 µM (active) | –
Cc1ccc(N)c(N)c1 | inactive | inactive | inactive | inactive | inactive | inactive | inactive | inactive | inactive | – | – | – | inactive | – | – | – | – | –
CC(C)(C)OOC(=O)c1ccccc1 | inactive | inactive | inactive | inactive | inactive | inactive | inactive | inactive | inactive | – | – | – | inactive | – | – | – | – | –
O=C(Nc1ccccc1)c1ccccc1I | inactive | – | inactive | inactive | inactive | inactive | inactive | – | inactive | 77.6 µM (active) | – | – | inactive | – | – | – | 50 µM (active) | –
Cc1cccc(N)c1N | inactive | inactive | inactive | – | – | inactive | inactive | inactive | inactive | – | – | 50 µM (active) | – | – | – | – | – | 9.92 µM (active)
COP(=S)(OC)SCN1C(=O)c2ccccc2C1=O | inactive | inactive | inactive | inactive | inactive | inactive | inactive | inactive | inactive | – | – | – | inactive | – | – | – | – | –
Cc1ccc([N+](=O)[O-])cc1 | inactive | inactive | inactive | inactive | inactive | inactive | inactive | inactive | inactive | – | – | – | – | – | – | – | – | –
[Cl-].[Cl-].[Hg+2] | inactive | inactive | inactive | inactive | inactive | inactive | inactive | inactive | inactive | – | – | – | inactive | – | – | – | – | –

Source: PubChem BioAssay (EPA / NIEHS)
